# Bioassay records from PubChem BioAssay.
# hcDAF12 agonist: activators of H. contortus DAF-12 nuclear receptor. HEK293 hcDAF-12 lit1-tk-luc reporter, luminescence; 0% DMSO, 100% Δ7-dafachronic acid. activation, % at 6.8 µM. 370,000 tested, 1.4% active;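 active means activation above the mean of all tested compounds plus 3 SD, cut at about 5.5% in these data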;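 further: 100% = response to 3 µM Δ7-dafachronic acid high control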
# ssDAF-12 act: S. stercoralis DAF-12 activation, primary screen | HEK293 ssDAF-12/GRIP1 lit1-tk-luc reporter, luminescence; % of 3 µM dafachronic acid response | AID 652126 | activation, % at 6.8 µM | 370,000 tested, 1% active;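 active means activation above the mean over all tested compounds plus 3 SD, cut at about 0.9% in these data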;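 further: 0% = DMSO-only wells and 100% = 3 µM delta7-dafachronic acid wells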
# PolyA inhibitor: blocks polyadenylation in yeast reporter cells | S. cerevisiae SKY197-pL101 polyadenylation reporter, beta-gal luminescence; efflux-impaired pdr1/pdr3 knockout yeast; score 100 = 6 SD above DMSO | activity score, % at 12 µM | 300,000 tested, 0.02% active | AID 1875;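 active means lowest replicate activity score at least 50, where 100 means six control SD above control mean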;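 further: yeast exposed to compound for 9 h at 30 °C; higher score means more reporter readthrough which indicates perturbed polyadenylation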
# DAX1 inh-1: inhibitors of DAX1 repression of SF-1 activated StAR promoter. HEK293T StAR-luciferase reporter, SF-1/DAX-1 repression relief. AID 652010. 370,000 tested, 1.1% active. inhibition, % at 6.8 µM;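 active means inhibition above the mean over all tested compounds plus 3 SD, cut at about 3.6% in these data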;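 further: 0% = DAX-1 cells with DMSO and 100% = cells lacking DAX-1 with DMSO; higher inhibition means more luminescence from relief of DAX-1 repression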
# DAX1 inh-2: NR0B1 (DAX1) inhibition | HEK293 Gal4-DAX1 luciferase reporter, luminescence | inhibition, % at 6.75 µM | 340,000 tested, 0.99% active | AID 504766;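 active means inhibition above the mean over all tested compounds plus 3 SD, cut at about 4.2% in these data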;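 further: 0% = DAX1-transfected cells with DMSO and 100% = empty-vector control cells with DMSO; inhibition shows as a rise in luminescence from relieved DAX1 repression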
# Target sequence (P51843 207-470 limits assumed): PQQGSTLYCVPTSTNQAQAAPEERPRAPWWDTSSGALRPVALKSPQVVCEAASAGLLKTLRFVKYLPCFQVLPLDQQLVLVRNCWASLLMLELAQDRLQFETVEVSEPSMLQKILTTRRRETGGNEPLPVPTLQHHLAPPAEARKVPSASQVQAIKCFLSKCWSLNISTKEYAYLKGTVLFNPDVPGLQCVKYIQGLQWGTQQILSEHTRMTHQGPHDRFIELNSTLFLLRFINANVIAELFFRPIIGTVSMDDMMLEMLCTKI
# hgDAF-12 ag: agonists of H. glycines DAF-12 nuclear receptor; HEK293 GAL4-hgDAF12 UAS-luciferase reporter, agonist luminescence; normalized to butyrate control; activation, % at 6.8 µM; 370,000 tested, 1.8% active;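 active means activation above a cutoff set at the mean of all screened compounds plus 3 SD, cut at about 10% in these data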;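 further: 0% = DMSO wells and 100% = sodium butyrate wells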
# LXR ag: activates human LXR-beta, counter-screen for hcDAF-12 agonists; 3,400 tested, under 10 active; activation, % at 6.8 µM; HEK293 Gal4-LXR tk-luc reporter, luminescence, 24 h; normalized: DMSO 0%, positive control 100%; shares compounds with hcDAF12 agonist;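 active means mean percent activation of the reporter above a cutoff set as the average over tested compounds plus their standard deviation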
# hcDAF12 conf: confirmation of H. contortus DAF-12 agonists | shares compounds with hcDAF12 agonist | HEK293 hcDAF-12 lit1-tk-luc reporter, luminescence; % of Δ7-dafachronic acid response | activation, % at 6.8 µM | 3,400 tested, 61% active | AID 743032;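 active means mean activation across triplicate tests above the threshold derived from the earlier primary screen, cut at about 5.5% in these data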;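 further: 0% = DMSO only wells and 100% = 3 µM Δ7-dafachronic acid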
# The depositor's hits bear a star; x = no result given. Rows were chosen to be rich in hits. Some 4.1% of all compounds tested hit in one or more screens of this group.
SMILES,hcDAF12 agonist,ssDAF-12 act,PolyA inhibitor,DAX1 inh-1,DAX1 inh-2,hgDAF-12 ag,LXR ag,hcDAF12 conf
COc1ccc2c(c1)[C@]1(C(=O)N2C)C2=C(CCCC2=O)Oc2cc(C)oc(=O)c21,-2,-1,x,-1,x,0,x,x
Cc1cc(C)c(C)c(OCC(=O)O/N=C(\N)c2ccccn2)c1,-1,-1,-2,0,0,1,x,x
COc1ccc(NC(=O)c2cccs2)cc1,1,-1,-7,1,0,9,x,x
O=c1c2cc(Cl)ccc2[nH]c(=S)n1Cc1ccco1,0,-1,-16,0,0,-2,x,x
O=c1nc2s/c(=C\c3ccc(-c4ccccc4[N+](=O)[O-])o3)c(=O)n2nc1-c1ccccc1,6.9*,0,5,0,0,3,0,3
COc1ccc(C(=O)CN2Cc3ccccc3C2=N)cc1,18*,2.1*,-6,3,3,13*,1,9.5*
COC(=O)[C@]12C[C@H](CC(=O)NCC34CC5CC(CC(C5)C3)C4)C(=O)N(Cc3cccc4ccccc34)C1=C[C@H](C(C)C)O[C@@H]2C1CC1,1,-1,x,0,x,-1,x,x
CC(C)C[C@H]1COc2cc(N3CCSCC3)ccc2S(=O)(=O)N1C,0,-1,x,-1,x,-1,x,x
CN(C)c1cccc(/C=C(\C#N)c2ccccc2)c1,7.1*,1.2*,1,-1,0,19*,2,9.0*
COC(=O)[C@]12C[C@H](CC(=O)NCC34CC5CC(CC(C5)C3)C4)C(=O)N(Cc3ccc4c(c3)OCO4)C1=C[C@H](C(C)(C)C)O[C@@H]2C,-1,0,x,0,x,-2,x,x
COc1ccc(C(=O)/C=C(\C)Nc2ccc3c(c2)OCO3)cc1,7.2*,0,18,0,0,7,1,5
O=C(Nc1ccc2c(c1)OCO2)NC1CCN(S(=O)(=O)c2ccc(F)cc2)CC1,0,0,x,0,x,2,x,x
Cc1ccc2nc(-c3ccccn3)[nH]c2c1,8.7*,1,10,2,-2,10,1,5
CCCN1C(=O)c2cc(C(=O)O)ccc2C1O (centres undefined),2,-1,0,0,0,-3,x,x
N/C(=N\N=C\c1ccc(O)cc1)c1nonc1N,7.9*,0,-4,4,3,16*,1,5
COc1cc2c(cc1NC(=O)c1ccccc1F)CCCC2,8.2*,0,4,2,0,10,0,6.7*
O=C(O)C(=O)Nc1nc(-c2ccc3c(c2)OCCO3)cs1,2,-1,14,2,0,2,x,x
Fc1ccc(C2=Nn3c(nnc3C3CCCCC3)SC2)cc1,-3,-1,x,0,x,-1,x,x
Cc1ccc(Nc2nc(N/N=C/c3c[nH]c4ccccc34)nc(N3CCOCC3)n2)cc1,7.5*,1.1*,-1,0,-1,1,-1,-1
COc1ccc(NC(=O)C[C@H]2C(=O)N(c3ccc(OC)cc3)C[C@@H]2CSC)cc1,-1,-1,x,-1,-1,1,x,x
Cc1cccc2c3nc4ccccc4nc3n(C)c12,6.7*,1,-39,1,2,9,1,11*
COc1ccc(C(c2c(C)[nH]n(-c3ccccc3)c2=O)c2c(C)[nH]n(-c3ccccc3)c2=O)cc1OC,7.5*,-1,-4,-1,0,0,0,1
c1ccc(-c2nc3c(ccc4ccccc43)[nH]2)nc1,8.9*,1,8,1,1,12*,0,8.1*
Cc1[nH]n(-c2ccccc2)c(=O)c1C(C[N+](=O)[O-])c1ccc(Cl)cc1 (centres undefined),6.9*,-1,-110,-1,0,0,0,1
O=[N+]([O-])c1ccc(C(=S)N2CCCC2)cc1,-3,-1,7,0,-1,2,x,x
SMILES,hcDAF12 agonist,ssDAF-12 act,PolyA inhibitor,DAX1 inh-1,DAX1 inh-2,hgDAF-12 ag,LXR ag,hcDAF12 conf
C[C@@H]1CN([C@@H](C)CO)C(=O)CCCn2cc(nn2)CO[C@H]1CN(C)C(=O)Nc1ccc(F)cc1,1,-1,x,0,x,4,x,x
COC(=O)C1Cc2c([nH]c3ccccc23)C2CCC(=O)N12 (centres undefined),2,0,x,-1,1,2,x,x
COc1cccc(CC(=O)N2CCC(n3nccc3NC(=O)C3CCOC3)CC2)c1 (centres undefined),6.9*,0,8,1,0,4,0,5
O=C(Cn1cnc2ccccc2c1=O)N1CCCCC1,6,-1,x,0,x,7,x,x
CC(=O)Nc1c(C(=O)Nc2ccc3c(c2)OCO3)oc2ccccc12,7.6*,1,15,2,3,9,1,6.8*
CCCCCCCCNS(=O)(=O)/C=C/c1ccc(OC)cc1CNC(=O)OC(C)(C)C,-1,-1,x,-1,x,1,x,x
CCN1C(=O)/C(=C/C=C2/Sc3ccccc3N2CCO)SC1=S,0,-1,7,2,0,-1,x,x
CN(C)CCNC(=O)C(=O)C1C(=O)Nc2ccccc21 (centres undefined),8.0*,0.9*,-13,0,x,-1,0,5
CCCCCOC(=O)Nc1nnc(CCC)s1,1,-1,1,0,0,0,x,x
Cc1cc(C(=O)OCC(=O)NC2CCC(C)CC2)c(C)o1 (centres undefined),-1,-1,x,1,1,-2,x,x
Brc1ccccc1C1Cc2nnccc2CN1 (centres undefined),-2,-1,x,0,x,-4,x,x
O=c1cc[nH]c2c(Cl)cccc12,7.2*,0,7,1,1,4,0,5.7*
CC(Sc1c[nH]c2ccccc12)C(=O)O (centres undefined),8.5*,0,21,1,1,1,0,5
O=C1C(Cl)=C(Nc2ccccc2)C(=O)c2ccccc21,7.9*,0,-34,1,2,3,0,1
Cc1cc(N=Nc2ccc(C)c(N=Nc3cc(C)c(N)cc3N)c2)c(N)cc1N,7.3*,0,18,2,2,13*,2,12*
c1ccc(-c2ccc(-c3ccccn3)s2)nc1,15*,3.8*,-22,2,4.7*,13*,1,13*
O=C(/C=C/c1c[nH]c2ccccc12)c1cccc2ccccc12,11*,0,-8,0,0,4,0,3
